From PubChem BioAssay (NCI)
About 83,000 compounds went through this panel and 20% of them were active in at least one assay; those are over-represented in the sample as a whole.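 Results are percent growth after 48 hours of single-concentration exposure. 100 means growth as in untreated cells, lower positive values show inhibition; negative values down to -100 show cell death.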 Unmarked numbers belong to inactive results. The source made the active and inactive calls. Rule for the calls: active = growth percent below 10; inactive = the rest.

Legend:
Assay in all cases: NCI-60 one-dose screen, 48 h (100 = growth as untreated, 0 = no growth, -100 = all killed)
HT29 colon = details: 10 µM unless noted
SNB-75 CNS = details: 10 µM unless noted
SNB-19 CNS = details: 10 µM unless noted
U251 CNS = details: 10 µM unless noted
PC-3 prostate = details: 10 µM unless noted
SK-MEL-5 melanoma = details: 10 µM unless noted
UACC-62 melanoma = details: 10 µM unless noted
LOX IMVI melanoma = details: 10 µM unless noted
SK-MEL-28 melanoma = details: 10 µM
SK-MEL-2 melanoma = details: 10 µM unless noted

SMILES	growth (HT29 colon)	growth (SNB-75 CNS)	growth (SNB-19 CNS) [%]	growth (U251 CNS)	growth (PC-3 prostate)	growth (SK-MEL-5 melanoma)	growth (UACC-62 melanoma) [%]	growth (LOX IMVI melanoma)	growth (SK-MEL-28 melanoma) [%]	growth (SK-MEL-2 melanoma) [%]
O=S(=O)(Nc1ncccn1)c1ccc(NC2Nc3nc4ccccc4nc3S2)cc1 (stereo not given)	106%	84.9%	99.3	103%	101%	98.7%	93.7	94.2%	98.7	106
Cc1ccc(CN2CCC(C(=O)Nc3ccc(-c4cc5ccccc5[nH]4)cc3)CC2)o1	57.1%	100%	80	39.8%	2.12% (active)	50.4%	72.1	42.2%	85.1	88.4
CCOC(=O)c1c(Cl)c2c(n1Cc1ccccc1)-c1oncc1CCC2	25.8%	69.1%	83.2	64.5%	65.6%	53.1%	49.2	66.7%	44.7	52.7
CC1=C(C(=O)OCC2CCN(C(=O)OC(C)(C)C)CC2)[C@@H](c2cccc(C#N)c2)C2=C(CC(C)(C)CC2=O)N1	18.3%	56.9%	43	41.4%	48%	3.59% (active)	43	9.5% (active)	61.3	70.4
CCCCNc1nc(NC(C)(C)C)nc(NC(C)(C)C)n1	15.2%	59.8%	63.7	38%	58.6%	50.7%	55.3	56.8%	61.4	64.1
CCCCCCCCCCCCCCn1cc(C2=C(c3coc4ccc(OC)cc34)C(=O)NC2=O)c2ccccc21	77.1%	80.6%	101	97.9%	109%	107%	95.9	101%	101	104
CCOC(=O)c1cc2c(n1Cc1ccccc1)-c1oncc1CCC2	37.7%	75.6%	88.1	85.8%	80.6%	66.6%	51.8	79.4%	67	83.5
COc1ccc2sc3c(NCCCN)nc4ccccc4c3c(=O)c2c1	-47.8% (active)	48.3%	69.6	-58.1% (active)	48.8%	84.3%	61	-87.2% (active)	84.8	96.2
COc1ccc(-c2nsc3c2NC(=O)CC3c2ccsc2)cc1 (stereo not given)	0.633% (active)	10.4%	50	20.4%	24.3%	22%	24.9	33.4%	42.7	45.5
O=C(c1ccccc1)N(C(=S)NCCc1ccc(Cl)cc1)c1ccccc1	101%	118%	104	87.6%	83.3%	98.3%	96.9	68.2%	113	99.9
O=C(Nc1nc2c(s1)CCc1c-2c(Br)n(Cc2ccccc2)c1Br)c1ccccc1	51.6%	-10.7% (active)	65.7	57.3%	67.3%	41%	62.4	68.5%	66	89.4
FC(F)(F)c1cccc(CNC2CCN(CCc3ccccc3)CC2)c1	46.9%	71.2%	91.7	77.4%	25.2%	90%	86.4	56%	85.1	91
N#CC(C#N)=Cc1c(-c2ccccc2)[nH]c2ccccc12	14.3%	2.62% (active)	37.8	32.1%	9.36% (active)	14.9%	32.2	48.3%	42.7	45.7
